The supplement of paper PMC3334620
In all, about 33,000 sequences were measured (“E-score (-0.5 to 0.5)”: median about -8e-05, highest 2% from about 0.23 on). The list comes from a sample in which the highest values are over-represented; it also holds similar and randomly drawn sequences.

The sequences below were run against T1, Nrg2 (UniProt P38082) (assay: PBM E-score (8-mer binding enrichment) (E-score (-0.5 to 0.5)); higher = stronger / more preferred TF binding). Conditions: protein concentration: 100 nM; construct: GST-full length.
T1 sequence: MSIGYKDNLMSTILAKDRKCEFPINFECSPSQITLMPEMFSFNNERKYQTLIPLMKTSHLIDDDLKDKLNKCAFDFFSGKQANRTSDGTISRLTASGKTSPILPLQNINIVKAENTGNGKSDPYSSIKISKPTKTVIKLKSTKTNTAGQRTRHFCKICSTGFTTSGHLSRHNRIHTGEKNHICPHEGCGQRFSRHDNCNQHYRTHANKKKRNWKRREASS
Description: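 Universal 'all 10-mer' protein binding microarrays (Agilent AMADID 015681) probed with GST-tagged S. cerevisiae TFs (full-length or DBD) made by in vitro transcription/translation (PURExpress), about 100-200 nM. Bound TF was detected with fluorescent anti-GST. Each ungapped 8-mer (which stands for itself and its reverse complement) is scored by the PBM enrichment score (E-score), a modified Wilcoxon-Mann-Whitney statistic from -0.5 to +0.5, computed with the Universal PBM Analysis Suite. Scale: above 0.35 generally sequence-specific binding.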

Sequence	PBM E-score
CTCATCAC	-0.0539
ACCGACAC	-0.0406
CGCGAAAG	0.122
GAACAAAC	0.323
AACAAATT	0.251
CATGGTTC	0.0101
CAGGGATG	0.211
GTCCAGTA	-0.0597
AGGGTCCC	0.397
CGATCCTA	0.00763
ACAACACA	0.0869
AATACTAG	0.241
CTCGCTTA	0.132
ACCCCATG	0.217
AACCTTAC	0.108
ACTCAATC	0.0391
CAAATCTA	0.101
GACTTCGA	-0.106
CTATCATA	0.125
ATCTGCGG	0.229
CCAAGAGA	-0.14
AGTTTGAC	-0.104
ATATATTG	-0.0404
AAGACAAG	-0.0376
TCAACGGA	-0.0313

Sequence	PBM E-score
CGCCGGAC	0.0155
GTCAGGCA	-0.108
ATAAGAAA	0.101
ATCTATGC	0.117
CAGACGGC	-0.16
ACGGAAAC	-0.0771
ACCAACTC	-0.0268
GCTCGAAC	0.191
TACCCCAA	0.247
AGTATATG	0.129
CCGCCAGA	-0.0239
GAGGTGCC	-0.0447
CTAACTAA	-0.0143
ACTCTAGA	-0.0152
GCTCAGCA	-0.133
CGGGCCAG	-0.0425
ATGATCTC	0.087
CCTCGCGA	0.179
TTTATAAA	0.245
GCAAACCA	0.0737
ACTCAAGC	-0.148
ATCCCTGG	0.302
CGCACAAA	0.257
CTCCGAAA	-0.0954
ATAGTAAA	0.203

Sequence	PBM E-score
AGTAAGGC	-0.036
AACCCTGC	0.134
AAGGGTTC	0.248
CCAACGGG	0.0593
ATTTCCAA	-0.0757
GCAAACGA	0.0657
AGTCCCTC	-0.0587
CGGGAATA	0.0776
CGCCCCAA	0.261
AAATATAA	0.161
CGCAGCTA	-0.0329
CTTCATAC	0.112
TAAGTGAA	0.0844
CGTGTCCC	-0.104
CGTTCCGC	-0.00432
CTCTGACC	-0.127
CAGAGACC	-0.212
CGAATGAG	0.0496
CACCTCGA	0.256
AGGGTCTA	0.356
ATAGTAAT	0.234
CGAGCCCC	-0.154
GAGAAAGC	0.0912
AGCAAGGG	0.261
AAAGAACG	0.0453

Sequence	PBM E-score
ACTAAATG	-0.0439
GCCGCAAA	0.157
ACCGTTAC	-0.118
GAACAATA	0.277
CTGCCACA	-0.117
AATAAATG	0.158
TGTGAACA	-0.0105
AGTATAAA	0.194
AGGGACTA	0.242
CAATCGAC	-0.102
CTTGTGCC	-0.222
AAAATGGA	0.308
CATCTTAG	0.0135
GGACCCTA	0.305
ATACATAC	0.0623
TGCGACAA	0.0655
TATGGGGA	0.283
ATAAATTG	0.272
CCGCGCAG	0.0598
AGGGACTC	-0.0325
CGGAACCG	-0.162
ACTAGCAT	-0.0422
ATAATCGG	0.246
AGCTTGTA	-0.00311
AACGCGAA	0.249

Sequence	PBM E-score
GACCGGAC	-0.168
ATTTTGAG	0.0761
CTGATCTA	0.00323
ATGAGATC	0.0358
GATAGCAA	0.0872
CGGTCTAA	-0.118
GCAAAACC	0.0964
AAATGCTA	0.0225
ATTATGCA	-0.00258
ATGACAAC	0.239
GAATTCGC	0.141
TCAATGCA	-0.183
AAATAATC	0.0163
CGCTTTTA	-0.0218
GCTCAAGC	-0.0931
AACCCTAT	0.195
ACACTAAA	0.271
AGCAGGGG	-0.182
TGAACGCA	0.0815
GGTCTGAC	0.0413
GCAACAAA	0.176
TAAATGAA	0.0819
CACCCGAC	-0.0642
GCCGCCAC	-0.231
AATAGGAC	0.0448

Sequence	PBM E-score
AATGCACC	0.0152
ATTGAGAG	0.0708
ATATGATG	0.0173
TCGTGAGA	-0.0385
AGTAGATC	-0.0113
CCAACTAC	0.0973
TATCGGAA	0.0162
GATCTCCA	0.0533
GTATATTA	0.107
CGGATTGC	0.161
CGAATCAC	0.117
AAGAATGT	0.107
GACCCATA	0.118
CGGTAGAC	0.0168
GGCCGCCA	0.0869
AATTCAGG	0.336
CTGGAATC	-0.164
ATATAAAC	0.255
ATCCGAAT	0.251
TCCAGAAA	0.0185
CGAATCAG	0.122
AACGGCGT	-0.11
CGGTGGCC	0.0203
CTCTCACA	0.124
ATGATGGG	0.0257

Sequence	PBM E-score
TAGGGATA	0.134
CGCCGTGC	0.0708
AGGGGTCG	0.0876
CTATAGGA	-0.0776
AGCTCTGG	-0.136
CTATGGCA	-0.0101
GGTCAGGA	0.244
CTCCCTTA	-0.202
CCGCCCCG	0.309
ACCCAGGG	0.0967
ATTAGTTC	0.158
GTCTTTCA	-0.177
TATCGCGA	0.252
CATAAATA	0.046
AGAGCGCT	0.0785
CGGTCGAC	-0.0395
ATATACAC	0.081
GATGAACC	-0.0336
CAAGCGCC	-0.196
AAAGATAC	0.232
ACTAAGGG	0.0502
GTAAGACA	-0.0374
